Legend:
POU1 (OCT1 POU domain) = POU1 (OCT1 POU domain) (human, UniProt P14859 260-458); assay: EMSA-SELEX-seq; no BOB1; 20 mM Tris-HCl pH 7.6, 140 mM NaCl, 10% glycerol, 0.5 mM EDTA, 0.05% Triton X-100, 0.1 mg/mL BSA, 0.1 mg/mL poly(dI-dC), 5 mM DTT, room temperature, 20 min; high values mean tight binding; details: protein: recombinant; dsDNA, one strand shown
Procedure, shortened: (§1)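 Binding preference is reported as the percentage of sequenced 8-mers that match a motif pattern. Tagged POU-domain proteins were made in E. coli BL21, purified under denaturing conditions and renatured. A 30 ng portion was combined with 300 ng of a PCR-amplified double-stranded random 35-nt library, with or without 28 ng coactivator protein, in 20 μL Tris–HCl pH 7.6 binding buffer for 20 min at RT. Complex bands were excised from native 6% PAGE, eluted and PCR-amplified over four rounds before Illumina sequencing.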

POU2 (OCT2 POU domain) = target: T1, POU2 (OCT2 POU domain) (human, UniProt P09086 175-386); assay: as above; details: protein: recombinant; dsDNA, one strand shown
T1 sequence: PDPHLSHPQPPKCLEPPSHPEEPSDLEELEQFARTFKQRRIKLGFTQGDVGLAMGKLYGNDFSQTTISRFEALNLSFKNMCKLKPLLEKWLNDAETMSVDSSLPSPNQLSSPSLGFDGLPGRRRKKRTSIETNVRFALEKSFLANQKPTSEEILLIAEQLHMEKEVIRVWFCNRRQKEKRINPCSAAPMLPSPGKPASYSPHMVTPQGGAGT
Procedure, shortened: as §1

[1] = target: POU1 (OCT1 POU domain);BOB1 (OBF1, OCA-B) (human;human, UniProt P14859;Q16633 260-458;1-256, |); assay: EMSA-SELEX-seq; with BOB1 (ternary complex band); 20 mM Tris-HCl pH 7.6, 140 mM NaCl, 10% glycerol, 0.5 mM EDTA, 0.05% Triton X-100, 0.1 mg/mL BSA, 0.1 mg/mL poly(dI-dC), 5 mM DTT, room temperature, 20 min; high values mean tight binding; details: protein: recombinant;recombinant; copies: 1;1; dsDNA, one strand shown
Procedure, shortened: as §1

[2] = target: T2, POU2 (OCT2 POU domain);BOB1 (OBF1, OCA-B) (human;human, UniProt P09086;Q16633 175-386;1-256, |); assay: as above; details: protein: recombinant;recombinant; copies: 1;1; dsDNA, one strand shown
T2 sequence 1: T1 sequence
T2 sequence 2: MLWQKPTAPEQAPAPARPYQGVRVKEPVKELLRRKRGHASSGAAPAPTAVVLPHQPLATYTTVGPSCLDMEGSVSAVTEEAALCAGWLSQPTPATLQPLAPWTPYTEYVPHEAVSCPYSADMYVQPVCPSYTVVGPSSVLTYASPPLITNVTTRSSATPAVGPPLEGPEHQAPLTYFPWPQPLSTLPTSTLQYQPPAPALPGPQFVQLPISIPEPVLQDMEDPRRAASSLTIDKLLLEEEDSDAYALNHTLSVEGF
Procedure, shortened: as §1

POU1 (OCT1 POU domain), sequence (P14859 260-458): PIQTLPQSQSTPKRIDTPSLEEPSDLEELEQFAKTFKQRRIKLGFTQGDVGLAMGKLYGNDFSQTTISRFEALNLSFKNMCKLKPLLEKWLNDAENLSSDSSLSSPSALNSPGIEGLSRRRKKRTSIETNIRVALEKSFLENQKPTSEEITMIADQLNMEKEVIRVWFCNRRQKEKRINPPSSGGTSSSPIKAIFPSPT

Sequence | binding signal (POU1 (OCT1 POU domain)) | binding signal (POU2 (OCT2 POU domain)) | binding signal [1] | binding signal [2]
AGGTTAAG | 0.0522 % of ANNNNAAN 8-mers | 0.0639 % of ANNNNAAN 8-mers | 0.0542 % of ANNNNAAN 8-mers | 0.052 % of ANNNNAAN 8-mers
AGTCTAAA | 0.037 % of ANNNNAAN 8-mers | 0.0501 % of ANNNNAAN 8-mers | 0.0398 % of ANNNNAAN 8-mers | 0.0504 % of ANNNNAAN 8-mers
AGAGAAAT | 0.0679 % of ANNNNAAN 8-mers | 0.0708 % of ANNNNAAN 8-mers | 0.0753 % of ANNNNAAN 8-mers | 0.0784 % of ANNNNAAN 8-mers
ATAAAAAT | 0.131 % of ANNNNAAN 8-mers | 0.125 % of ANNNNAAN 8-mers | 0.114 % of ANNNNAAN 8-mers | 0.09 % of ANNNNAAN 8-mers
AGTCCAAC | 0.0114 % of ANNNNAAN 8-mers | 0.0167 % of ANNNNAAN 8-mers | 0.0144 % of ANNNNAAN 8-mers | 0.0248 % of ANNNNAAN 8-mers
ATGGGAAG | 0.0652 % of ANNNNAAN 8-mers | 0.0696 % of ANNNNAAN 8-mers | 0.0683 % of ANNNNAAN 8-mers | 0.0735 % of ANNNNAAN 8-mers
AAGCAAAA | 0.142 % of ANNNNAAN 8-mers | 0.0898 % of ANNNNAAN 8-mers | 0.204 % of ANNNNAAN 8-mers | 0.106 % of ANNNNAAN 8-mers
AATCTAAT | 0.116 % of ANNNNAAN 8-mers | 0.143 % of ANNNNAAN 8-mers | 0.0972 % of ANNNNAAN 8-mers | 0.0949 % of ANNNNAAN 8-mers
AGGCGAAT | 0.0618 % of ANNNNAAN 8-mers | 0.069 % of ANNNNAAN 8-mers | 0.0593 % of ANNNNAAN 8-mers | 0.0743 % of ANNNNAAN 8-mers
ACTACAAG | 0.0194 % of ANNNNAAN 8-mers | 0.0201 % of ANNNNAAN 8-mers | 0.0183 % of ANNNNAAN 8-mers | 0.0231 % of ANNNNAAN 8-mers
ACCTCAAT | 0.0202 % of ANNNNAAN 8-mers | 0.0196 % of ANNNNAAN 8-mers | 0.025 % of ANNNNAAN 8-mers | 0.0289 % of ANNNNAAN 8-mers
AGACAAAG | 0.0404 % of ANNNNAAN 8-mers | 0.0374 % of ANNNNAAN 8-mers | 0.0558 % of ANNNNAAN 8-mers | 0.0248 % of ANNNNAAN 8-mers
ATGAAAAA | 0.149 % of ANNNNAAN 8-mers | 0.123 % of ANNNNAAN 8-mers | 0.204 % of ANNNNAAN 8-mers | 0.121 % of ANNNNAAN 8-mers
AAGCTAAT | 0.0969 % of ANNNNAAN 8-mers | 0.136 % of ANNNNAAN 8-mers | 0.0527 % of ANNNNAAN 8-mers | 0.0644 % of ANNNNAAN 8-mers
ACCGAAAG | 0.0137 % of ANNNNAAN 8-mers | 0.0144 % of ANNNNAAN 8-mers | 0.0164 % of ANNNNAAN 8-mers | 0.0149 % of ANNNNAAN 8-mers
ATCCCAAC | 0.0137 % of ANNNNAAN 8-mers | 0.0213 % of ANNNNAAN 8-mers | 0.0172 % of ANNNNAAN 8-mers | 0.014 % of ANNNNAAN 8-mers
AACTAAAT | 0.0778 % of ANNNNAAN 8-mers | 0.0811 % of ANNNNAAN 8-mers | 0.0667 % of ANNNNAAN 8-mers | 0.0594 % of ANNNNAAN 8-mers
AAGGCAAA | 0.222 % of ANNNNAAN 8-mers | 0.117 % of ANNNNAAN 8-mers | 0.443 % of ANNNNAAN 8-mers | 0.278 % of ANNNNAAN 8-mers
AGTCAAAT | 0.566 % of ANNNNAAN 8-mers | 0.367 % of ANNNNAAN 8-mers | 1.18 % of ANNNNAAN 8-mers | 1.04 % of ANNNNAAN 8-mers

Sequence | binding signal (POU1 (OCT1 POU domain)) | binding signal (POU2 (OCT2 POU domain)) | binding signal [1] | binding signal [2]
ACTTCAAT | 0.0256 % of ANNNNAAN 8-mers | 0.038 % of ANNNNAAN 8-mers | 0.0363 % of ANNNNAAN 8-mers | 0.0446 % of ANNNNAAN 8-mers
AATTTAAC | 0.17 % of ANNNNAAN 8-mers | 0.147 % of ANNNNAAN 8-mers | 0.117 % of ANNNNAAN 8-mers | 0.0982 % of ANNNNAAN 8-mers
ATTGCAAT | 0.0561 % of ANNNNAAN 8-mers | 0.061 % of ANNNNAAN 8-mers | 0.0523 % of ANNNNAAN 8-mers | 0.0479 % of ANNNNAAN 8-mers
ACGTTAAC | 0.024 % of ANNNNAAN 8-mers | 0.0316 % of ANNNNAAN 8-mers | 0.0234 % of ANNNNAAN 8-mers | 0.0289 % of ANNNNAAN 8-mers
AGCGAAAT | 0.0526 % of ANNNNAAN 8-mers | 0.0627 % of ANNNNAAN 8-mers | 0.0492 % of ANNNNAAN 8-mers | 0.0619 % of ANNNNAAN 8-mers
AGACCAAG | 0.0137 % of ANNNNAAN 8-mers | 0.0121 % of ANNNNAAN 8-mers | 0.0164 % of ANNNNAAN 8-mers | 0.014 % of ANNNNAAN 8-mers
AGTTTAAT | 0.129 % of ANNNNAAN 8-mers | 0.156 % of ANNNNAAN 8-mers | 0.0882 % of ANNNNAAN 8-mers | 0.111 % of ANNNNAAN 8-mers
AGCCTAAT | 0.0503 % of ANNNNAAN 8-mers | 0.0811 % of ANNNNAAN 8-mers | 0.0324 % of ANNNNAAN 8-mers | 0.038 % of ANNNNAAN 8-mers
AATAAAAG | 0.106 % of ANNNNAAN 8-mers | 0.121 % of ANNNNAAN 8-mers | 0.118 % of ANNNNAAN 8-mers | 0.101 % of ANNNNAAN 8-mers
AGGTTAAC | 0.032 % of ANNNNAAN 8-mers | 0.0293 % of ANNNNAAN 8-mers | 0.0324 % of ANNNNAAN 8-mers | 0.0338 % of ANNNNAAN 8-mers
ACTCGAAA | 0.0271 % of ANNNNAAN 8-mers | 0.0357 % of ANNNNAAN 8-mers | 0.0293 % of ANNNNAAN 8-mers | 0.0314 % of ANNNNAAN 8-mers
ACCGTAAC | 0.0118 % of ANNNNAAN 8-mers | 0.019 % of ANNNNAAN 8-mers | 0.018 % of ANNNNAAN 8-mers | 0.0272 % of ANNNNAAN 8-mers
AAAGAAAC | 0.0355 % of ANNNNAAN 8-mers | 0.0339 % of ANNNNAAN 8-mers | 0.0433 % of ANNNNAAN 8-mers | 0.0371 % of ANNNNAAN 8-mers
AGTGGAAA | 0.0542 % of ANNNNAAN 8-mers | 0.0512 % of ANNNNAAN 8-mers | 0.0718 % of ANNNNAAN 8-mers | 0.052 % of ANNNNAAN 8-mers
ACGGTAAA | 0.0389 % of ANNNNAAN 8-mers | 0.0524 % of ANNNNAAN 8-mers | 0.0507 % of ANNNNAAN 8-mers | 0.0504 % of ANNNNAAN 8-mers
AACGCAAG | 0.016 % of ANNNNAAN 8-mers | 0.0219 % of ANNNNAAN 8-mers | 0.0222 % of ANNNNAAN 8-mers | 0.0281 % of ANNNNAAN 8-mers
ACGACAAC | 0.0126 % of ANNNNAAN 8-mers | 0.0132 % of ANNNNAAN 8-mers | 0.0133 % of ANNNNAAN 8-mers | 0.0149 % of ANNNNAAN 8-mers
AGGTGAAA | 0.0587 % of ANNNNAAN 8-mers | 0.0466 % of ANNNNAAN 8-mers | 0.0601 % of ANNNNAAN 8-mers | 0.0471 % of ANNNNAAN 8-mers

Source: article PMC10812921, “Transcriptional Coactivator BOB1 (OBF1, OCA-B) Modulates the Specificity of DNA Recognition by the POU-Domain Factors OCT1 and OCT2 in a Monomeric Configuration”
